Tau fibril FP = qHTS for Inhibitors of Tau Fibril Formation, Fluorescence Polarization. Potency, µM (highest dose often 57.7 µM), inactives show at the top dose activity, negative = inhibition, actives largely listed as inhibitors. AID 1468, 2008. K18 P301L tau heparin fibrillization, Alexa594 FP, 6 h. 280,000 compounds, 0.39% hits. Microtubule-associated protein tau (Homo sapiens), P10636; also: nearly all actives have a fitted effect of over 55% in size
Target sequence (P10636 561-689 P618L limits assumed): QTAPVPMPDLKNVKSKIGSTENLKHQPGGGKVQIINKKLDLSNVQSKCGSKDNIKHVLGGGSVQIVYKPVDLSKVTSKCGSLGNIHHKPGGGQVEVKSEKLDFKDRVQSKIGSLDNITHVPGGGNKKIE
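Human K18 P301L fragment (15 uM unlabeled plus 0.24 uM Alexa 594-labeled) in 100 mM sodium acetate pH 7 with compound, aggregation induced by 20 uM heparin for 6 hr at 37 C. ThT (30 uM) added for 1 hr, then Alexa 594 FP read.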
Tau fibril ThT = qHTS for Inhibitors of Tau Fibril Formation, Thioflavin T Binding; 270,000 compounds, 2.1% hits; Microtubule-associated protein tau (Homo sapiens), P10636; Potency, µM (top dose mostly 57.4 µM), inactives show at the highest dose activity, negative = inhibition, usual class: inhibitors; recombinant tau K18 P301L, heparin-induced fibrillization, ThT fluorescence; also: nearly all actives have a fitted effect of over 55% in size
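In this qHTS, human K18 P301L tau is incubated with compound and heparin for 6 hr at 37 C, and Thioflavin T fluorescence then reports fibril load.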
Tau fluor cs = Counterscreen qHTS for Inhibitors of Tau Fibril Formation, Fluorescence Polarization. tau K18 P301L Alexa594 fluorescence, heparin fibrillization. Potency, µM (doses to about 57.7 µM), for the others: at the top dose activity change, negative = decrease. 280,000 compounds, 0.93% hits. AID 1463, 2008; also: nearly all actives have a fitted effect of over 55% in size
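Human tau K18 P301L (15 uM unlabeled, 0.24 uM Alexa 594-labeled) in 100 mM sodium acetate pH 7 with 20 uM heparin, 6 hr at 37 C. ThT 30 uM added, 1 hr ambient; Alexa 594 FP and total fluorescence read at 555/632 nm.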
RORgamma inh = qHTS for inhibitors of ROR gamma transcriptional activity; Drosophila S2 Gal4-RORgamma UAS-luciferase reporter, 20 h; Potency, µM (doses to about 53.6 µM), for the others: top-dose activity change, negative = inhibition, usual class: inhibitors; 310,000 compounds, 5.4% hits; AID 2551, 2010; also: nearly all actives have a fitted effect of over 60% in size
Target sequence (P51450 whole entry, looked up, the tested form may be a part): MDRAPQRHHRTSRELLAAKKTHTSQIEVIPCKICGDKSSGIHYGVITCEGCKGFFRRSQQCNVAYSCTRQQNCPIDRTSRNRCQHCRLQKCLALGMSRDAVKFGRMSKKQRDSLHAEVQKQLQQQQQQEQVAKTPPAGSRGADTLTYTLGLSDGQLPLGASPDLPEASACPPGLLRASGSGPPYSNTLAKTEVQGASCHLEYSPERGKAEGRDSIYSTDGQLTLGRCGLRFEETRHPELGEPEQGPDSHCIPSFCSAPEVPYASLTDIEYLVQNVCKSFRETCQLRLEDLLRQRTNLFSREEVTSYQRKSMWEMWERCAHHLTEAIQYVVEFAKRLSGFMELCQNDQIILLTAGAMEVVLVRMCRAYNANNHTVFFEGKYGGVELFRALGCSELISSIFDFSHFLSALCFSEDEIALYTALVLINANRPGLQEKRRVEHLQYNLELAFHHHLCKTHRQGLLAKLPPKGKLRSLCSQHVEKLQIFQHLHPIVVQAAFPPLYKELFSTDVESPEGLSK
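Stable Schneider cell line, Gal4 DNA-binding domain fused to ROR gamma, UAS-luciferase. Cmpd 1 hr RT → CuSO4 700 uM final → 20 hr RT → luciferase reagent 10 min → luminescence.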
Gal4-VP16 FLuc = VP16 counterscreen qHTS for inhibitors of ROR gamma transcriptional activity | Potency, µM (highest dose often 53.6 µM), for inactives: at the highest dose activity, negative = inhibition, usual class: inhibitors | Drosophila S2 Gal4-VP16 UAS-luciferase, luminescence, 20 h | AID 2546, 2010 | 310,000 compounds, 3.5% hits;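 also: Gal4-VP16 expression switched on by copper sulfate through the metallothionein promoter; nearly all actives have a fitted effect of over 50% in size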
The depositor's hits bear a star; ? = inconclusive; / = no result shown; ! = not confirmed by another sample; [ ] = another dose, or the depositor's remark. Rows were chosen to be rich in hits. Some 7.3% of all compounds tested hit in one or more screens of this group. Calls follow the shape of the dose curve; as a rule, active = well fitted curve in the direction sought with a large enough effect; inconclusive = small, poorly fitted or top-dose-only effect, or another doubt; inactive = no such curve, though single readings can be large; an effect the other way counts as inactive or inconclusive. % is scaled to controls: 0 for no effect and ±100 for the full control effect; potency is read from the fitted curve at half-maximal effect.

SMILES	Tau fibril FP	Tau fibril ThT	Tau fluor cs	RORgamma inh	Gal4-VP16 FLuc
COc1ccc(OC)c(-n2c(-c3ccc(C)cc3)n[nH]c2=S)c1	-5.6%	-5.2%	-0.7%	3.98µM*	?
O=C1C(Nc2cccc(O)c2)=C(N2CCCCC2)C(=O)c2ccccc21	?	14.1µM*	17.8µM*[quencher]	-36.9%	?
CCc1nc(Nc2cccc(F)c2)c2oc3ccccc3c2n1	/	/	/	-31.5%	-5.1%
COc1ncc2nc(-c3ccccc3)c(=O)n(C)c2n1	/	/	/	1.8%	-8.2%
CN(C)c1ccc(-c2sc(Nc3ccccc3)n[n+]2-c2ccc(F)cc2)cc1	/	/	/	14.1µM*	3.0%
Cc1oc2ccc(O)c(CN(C)Cc3ccccc3)c2c1C(=O)Nc1cccc(Cl)c1C	0.0%	?	?	/	/
CC1CCCN(CCC(=O)c2ccc(Br)cc2)C1 (centres undefined)	12.3%	?	0.4%	?	20µM*
c1ccc(Cc2nc3ccccc3n2Cc2ccccc2)cc1	10.5%	-19.8%	-10.1%	?	17.8µM*
CC(=O)Nc1ccn(C2OC(C(COC(C)=O)NC(=O)C(CCCCNC(=O)OCc3ccccc3)NC(=O)OC(C)(C)C)C(OC(C)=O)C2OC(C)=O)c(=O)n1 (centres undefined)	/	/	/	-22.8%	-6.7%
COc1ccccc1N1C(=O)CC(Sc2ncccc2C(=O)O)C1=O (centres undefined)	2.4%	0.8%	-1.3%	33.5%	2.2%
O=C(CSc1nnc(SCc2ccccc2)s1)N/N=C/c1ccc(C(=O)O)cc1	-5.7%	-10.1%	-9.9%	-18.7%	-12.9%
CCOC(=O)C/C(C)=N/NC(=O)C1CC1(c1ccccc1)c1ccccc1 (centres undefined)	1.9%	-12.7%	-8.6%	10µM*	?
O=C(c1ccc(F)cc1)N1CCC(c2nc(-c3ccc(S(=O)(=O)N4CCCC4)cc3)no2)CC1	7.7%	1.1%	-4.4%	/	/
COC(=O)Oc1ccc(/C=N/NC(=O)CN(c2ccccc2Cl)S(C)(=O)=O)cc1OC	-6.0%	-2.5%	-17.0%	0.0089µM*	-0.3%
CCCCCC(=O)NNC1=NCC(Cc2ccccc2)S1 (centres undefined)	4.2%	-7.0%	-7.5%	1.41µM*	?
Cc1onc(-c2c(Cl)cccc2Cl)c1-c1nnc(-c2ccc(Cl)cc2)o1	-10.7%	-3.6%	-10.4%	-14.8%	?
N#C/C(=C(/O)C(Cl)(Cl)Cl)c1nc2ccccc2[nH]1	-1.7%	?	-16.4%	?	?
COCCCNC(=O)c1ccc2c(=O)n(Cc3ccc(Cl)cc3)c(=S)[nH]c2c1	/	/	/	17.8µM*	?
O=C(Nc1cccc(Cl)c1)Nc1cccc(Cl)c1	?	-10.2%	-21.6%	?	-13.8%
CCC(C)NC(=O)c1ccc(Cn2c(=O)c3cccn3c3cccnc32)cc1 (centres undefined)	-5.1%	4.6%	-3.4%	/	/
O=C(O)c1ccccc1N/N=C/c1cc(Br)cc(Br)c1O	21.8%	14.1µM*	?	15.5%	?
COc1cccc(/C=N/NC(=O)C(=O)NCc2ccco2)c1OC	-8.0%	-6.7%	-11.2%	14.0%	2.9%
O=c1c2ccccc2oc2ccccc12	-14.9%	?	-15.6%	-34.8%	-0.5%
Cc1ccn2c(-c3n[nH]c(=S)n3Cc3ccccc3)c(C)nc2c1	-6.7%	0.6%	2.7%	-8.2%	0.1%
O=C(O)c1ccc(N2C(=O)/C(=C/c3ccc(-c4ccc([N+](=O)[O-])cc4)o3)C=C2c2ccccc2)cc1	?	4.47µM*	?	-0.8%	-0.5%
SMILES	Tau fibril FP	Tau fibril ThT	Tau fluor cs	RORgamma inh	Gal4-VP16 FLuc
COc1ccc(CCNS(=O)(=O)c2c(C)[nH]c(C)c2C(=O)N2CCCCC2)cc1OC	/	/	/	-7.1%	?
COc1ccc(NC(=S)NCC2CCCO2)c(OC)c1 (centres undefined)	0.1%	-10.2%	-1.4%	-39.4%	0.5%
O=C(N/N=C/c1cnc(N2CCCCC2)s1)c1ccc(Cl)cc1	14.3%	?	?	2.24µM*	?
Cc1ccc(C(=O)NC(=S)N(C)C2CCCCC2)cc1	/	/	/	2.24µM*	3.16µM*
CC(C)CN1CC2(CCN(C(=O)c3cnccn3)CC2)C1	/	/	/	-4.4%	4.0%
COc1ccc(CCNC(=O)CSc2cccc3cccnc23)cc1OC	1.5%	?	-7.1%	1µM*	-0.2%
S=C(NCc1ccncc1)Nc1ccc(Br)cc1Cl	/	/	/	-3.4%	-18.3%
COc1ccc(/C=C/C(=O)c2ccc(C)c([N+](=O)[O-])c2)cc1O	0.1%	4.3%	-0.6%	-83.8%	15.8µM*
Cc1ccc(C(O)c2nc3ccccc3n2C(C)C)cc1 (centres undefined)	0.8%	-3.2%	-2.4%	?	-8.7%
c1cc2cn[nH]c2cc1NC1CCCCCC1	?	28.2µM*	?	?	?
O=C(c1cccc(Oc2c(Cl)cccc2[N+](=O)[O-])c1)N1CCOCC1	/	/	/	-27.9%	-1.4%
CSc1ccc(/C=N/NC(=O)c2sccc2C)cc1	-6.1%	-1.7%	5.5%	8.91µM*	?
Cc1ccc(N2C(=O)N(CC(=O)Nc3ccc([N+](=O)[O-])cc3)C(=O)C2C)cc1 (centres undefined)	/	/	/	?	1.2%
C[C@@](N)(Cc1ccc(O)cc1)C(=O)O	-13.0%	?	?	-14.0%	-0.1%
Cc1cc2nc(-c3cccc(NC(=O)CSc4ccc(Cl)cc4)c3)oc2cc1C	?	5.6%	-16.4%	/	/
O=C(Nc1cccc(Cl)c1)Nc1nccs1	?	-0.5%	?	-10.8%	8.7%
CCCCN=Cc1c(C)[nH]n(-c2ccccc2)c1=S	-8.7%	?	-13.0%	0.631µM*	2.51µM*
Cc1cccc(NC(=O)c2ccc(C(=O)Nc3cccc(C)c3C)cc2)c1C	-7.8%	-5.9%	-7.0%	/	/
CCOC(=O)N1CCN(S(=O)(=O)c2ccc([N+](=O)[O-])cc2)CC1	5.8%	-0.7%	0.1%	4.8%	-2.0%
Cc1cc(/C=N/n2c(COc3ccccc3C)nc3ccccc3c2=O)c(O)c([N+](=O)[O-])c1	-2.0%	-1.3%	-6.4%	14.1µM*	35.5µM*
CCOC(=O)c1c(NC(=S)Nc2cccc(C)c2)sc2c1CC(C)(C)SC2	3.2%	1.2%	-4.5%	2µM*	2µM*
CSc1nnc(-c2ccccc2SC)o1	-5.8%	3.3%	2.1%	-2.4%	6.4%
CC(=O)Nc1ccc2nc(SCCOc3ccccc3Cl)sc2c1	11.2µM*	?	11.2µM*[quencher]	/	/
O=C(NCCc1ccccc1)C(=O)NCC(c1cccnc1)N1CCN(c2ccccc2F)CC1 (centres undefined)	-1.3%	1.7%	3.2%	/	/
COc1ccc(C(=O)Nc2ccc(N3CCCC3)cc2)cc1OC	/	/	/	?	13.8%
Cc1ccccc1C(=O)NC(=S)Nc1ccccc1N1CCCC1	3.3%	-16.0%	?	7.08µM*	-25.9%[10 µM]

Screening results as filed in PubChem.
